INHIBITION data for 77 molecules are collected here from ChEMBL document CHEMBL4513216, “Probing the Open Global Health Chemical Diversity Library for Multistage-Active Starting Points for Next-Generation Antimalarials” (ACS Infect Dis, 2020).

Among all 69,000 compounds or so, about 8,600 (12%) showed an effect of 50% or more. What follows is part of a selection rich in strong results, with near analogues and random picks from the rest.

The experiment has as its system Plasmodium berghei. The experiment in a line: Screen against P. berghei liver stage (PbLuc), transformed with Luciferase, at 10uM. Format: functional, HepG2. Conditions: tested at 10 uM.
As to `NC(=O)c1cn(CC2CC2)c(C2CC2)n1`, the INHIBITION was -2.03%.
`CC(C)CN(Cc1ccccn1)Cc1ccccc1OCC(=O)O`: the INHIBITION was determined as 54.4%.
The figure for `Cn1cc(N2C[C@@H]3CN(CC4CCOCC4)C[C@@H]3C2=O)cn1` is 68.4%; for `Cc1cnn(Cc2cccc(OCC(N)=O)c2)c1` it is 40.7%.
As for `CC(C)COCc1cncc2c1CCN(C(=O)c1cscn1)C2`, the INHIBITION is listed as 18.6%.
The figure for `CCOc1ncccc1NC(=O)NCC(C)O` (configuration not stated) is -1.14%; for `CSC(C)C(=O)Nc1ccnn1-c1ccccc1C` (configuration not stated) it is -2.61%; for `CCCC(C#N)NC(=O)c1cc(Br)c2c(c1)OCCO2` (configuration not stated) it is 60.5%.
The figure for `Clc1cncc(NCc2cccc(COC3CCOCC3)c2)n1` is -16.8%; for `CCNC(=O)COc1ccccc1N1CCCC(C)C1` (configuration not stated) it is 36.2%; for `CCc1ccccc1NC(=O)CCc1cnn(C)c1` it is 34.2%.
On to `CC(=O)N1N=C(c2ccccc2)OC1C(=O)N(C)CCc1ccccc1` (configuration not stated), for which the INHIBITION was 38.2%.
In the case of `CS(=O)(=O)N1CCOCC2(CCN(C(=O)c3cccnc3)CC2)C1` it was 18.5%; in that of `COCCNC(=O)[C@H]1CO[C@H]2CCN(Cc3cccs3)C[C@H]2C1`, 38.5%.
The figure for `Cn1cnnc1-c1ccnc(NCc2ccc3c(c2)OCCO3)c1` is 42.3%; for `COCC1CN(CC2CC2)Cc2ncn(CC3CC3)c21` (configuration not stated) it is 13.5%; for `CN(C)S(=O)(=O)N1CCC(c2c(C(N)=O)sc3ccccc23)C1` (configuration not stated) it is -11.4%.
The figure for `CC(=O)N1CCC(N2CCC(c3nc(C)cc(C)n3)C2)CC1` (configuration not stated) is 24.8%; for `O=C(N1CCCC1)N1C[C@@H](OCc2cccnc2)[C@H]2OCCC[C@H]21` it is -55.7%; for `O=S(=O)(c1ccccc1)N1C[C@@H]2COC[C@]2(CN2CCOCC2)C1` it is 9.79%.
For `COCCn1cnnc1C1CCCN(c2cnccn2)C1` (configuration not stated), the INHIBITION amounted to 30.4%.
In the case of `CSc1ccc(C(=O)N2CC(=O)N(CC(C)(C)C)CC(O)C2)cc1` (configuration not stated) it was 37.4%.
As to `CC(C)NC(=O)C1CN(C(=O)Cc2ccccc2)CC12CCOCC2` (configuration not stated), the INHIBITION is reported as 53.4%.
As for `COc1ccc(OCCN2CCN(Cc3nccn3C)CC2)cc1`, the INHIBITION turned out to be 14.1%.
Turning to `CCCS(=O)(=O)N1C[C@@H]2CN(Cc3cccs3)CCO[C@@H]2C1`, the INHIBITION is given as -2.46%.
The figure for `O=C(Cc1csc(-c2ccccc2)n1)N[C@@H](C(=O)O)c1ccccc1` is -3.11%; for `Cc1cnn(CC2CCCN2C(=O)c2csc(-c3nnc[nH]3)n2)c1` (configuration not stated) it is -73.2%.
As for `COc1cc(-c2cc(NC3CCCC3)nc3[nH]ccc23)nc(N)n1`, the INHIBITION is listed as 42.1%.
Turning to `CCOc1cc(CNCc2nc(C)cc(=O)[nH]2)c(Cl)cc1OC(C)C`, the INHIBITION is recorded as 39.6%.
In the case of `Cc1nc(CN2C(=O)CC3(CCN(C(N)=O)CC3)c3ccccc32)cs1` it was 36.4%; in that of `CC(C)NC(=O)N1C[C@@H]2C[C@H](C(=O)N3CCCC3)[C@H](C1)O2`, 43.9%; in that of `CC(CNCc1ccncc1)Oc1ccccn1` (configuration not stated), -52.1%.
The figure for `COc1ccc(CCNC2CCCN(Cc3noc(C)n3)C2)cc1` (configuration not stated) is 35.9%; for `CO[C@@H]1CCN(S(=O)(=O)c2cn(C)cn2)[C@H]1Cc1cnn(C)c1` it is 49.1%; for `Cc1ccc(C(=O)N2CCO[C@H]3[C@H](OCc4ccccn4)CC[C@@H]32)o1` it is -31.3%.
In the case of `FC1(F)CCN(Cc2ccccn2)CC12CCN(c1ncccn1)C2` (configuration not stated) it was 47.5%; in that of `CCOc1ccc(C(=O)Nc2c(C)nc3ccccn3c2=O)cc1`, 56.5%; in that of `OCCOc1ccc(NCc2cccnc2)cn1`, 59.5%.
`CC(=O)N(Cc1ncc(C)o1)C1CCN(CCc2cnn(C)c2)C1` (configuration not stated): the INHIBITION is -36.1%.
In the case of `Cc1nc(C2CCNC2)nc2c1CCC(=O)N2C` (configuration not stated) it was 17.265%.
`CCOCC(=O)NCC1Cn2nnc(-c3cccc(F)c3)c2CO1` (configuration not stated): the INHIBITION is recorded as 38.5%.
The figure for `O=C(c1ncn2c1CNS(=O)(=O)c1ccccc1-2)N1CCCCCC1` is 68.4%; for `Cc1cc(C2CCCN2C(=O)NCc2cccc(F)c2)on1` (configuration not stated) it is 23.2%; for `c1ccc2sc(N3CCOC(Cn4cccn4)C3)nc2c1` (configuration not stated) it is 26.3%.
The figure for `COc1ccc(OC)c(C(O)CN2CCN(C3CCCC3)CC2)c1` (configuration not stated) is -113%; for `COCCn1ccc(=O)c(OCC(=O)Nc2cccc(Cl)c2)c1C` it is -21.2%; for `CO[C@@H]1CCN(Cc2nccn2C)[C@H]1Cc1cccnc1` it is 32.2%.
Regarding `COc1ccc(CCN2CCCC(CN(C)Cc3ccc(C)o3)C2)cc1` (configuration not stated), the INHIBITION is 70.6%.
On to `Cc1ccc(N2CCC3(CCN(C(=O)c4ccsc4)CC3)CC2)nn1`, for which the INHIBITION is 9.63%.
In the case of `Cc1csc(NC(=O)c2cnc(C3CCCN(C)C3)cn2)n1` (configuration not stated) it was 71.3%; in that of `CCn1cc(CN2CCc3nc(N4CCOCC4)nc(O)c3CC2)cn1`, 29.6%.
In the case of `c1coc(CNCC2Cn3nncc3CO2)c1` (configuration not stated) it was 62.9%.
On to `Cc1nnc(C2CCN(C(=O)c3ccc4nccnc4c3)CC2)s1`, for which the INHIBITION is recorded as 51.3%.
As to `Cc1cccc(COC[C@H]2CC[C@H]3[C@H](CCN3C(=O)CC3CC3)O2)n1`, the INHIBITION is listed as 2.84%.
In the case of `Cc1ccc(C(=O)N2Cc3ccccc3C2)cc1N1CCNC1=O` it was 2.74%; in that of `CN(C)CC(=O)N1CCc2ncnc(-c3cncnc3)c2CC1`, 6.83%; in that of `CCc1ncc(CN2CCCC3(CCC(=O)N(CCC(C)C)C3)C2)cn1` (configuration not stated), 0.818%.
`O=C1NC2(CCNCC2)CC1c1cccnc1` (configuration not stated): the INHIBITION amounted to 52.3%.
Consider `O=C(c1ccccc1)N(CC1CC1)c1cccnc1`, for which the INHIBITION worked out at 39.7%.
With `CN1CC(=O)N(c2cnn(C)c2)CC12CCN(Cc1ccccc1)C2` (configuration not stated), the INHIBITION is 21.8%.
In the case of `Cc1cc(-c2cccc3c2CCNC3)cnc1-n1cnnc1` it was 26.4%; in that of `CC(C)NC(=O)N1CC[C@H]2[C@H]1CCN2c1ncccn1`, -44.2%.
For `N#Cc1cccc(N2CCCC3(C2)CN(c2ncccn2)CCO3)n1` (configuration not stated), the INHIBITION amounted to 42.3%.
For the molecule `COCCC(C)NCc1ccccc1-n1ccnc1` (configuration not stated), the INHIBITION is listed as 15.2%.
In the case of `CCOCC1CN(C(=O)COc2ccccc2C)Cc2ncn(C)c21` (configuration not stated) it was 24.6%.
The figure for `COc1cccc(-c2nccnc2C2CCN(C(C)=O)CC2)c1` is 57.4%.
As to `Cn1ccc2c(C(=O)N3CCCC3c3noc(C4CC4)n3)cccc21` (configuration not stated), the INHIBITION is on record as 19.2%.
Consider `Cc1ncsc1CCN(C)C1CCN(c2ncnc3[nH]cnc23)CC1`, for which the INHIBITION is recorded as 50.8%.
Regarding `O=C(c1ccncc1F)N1CCc2ncnc(C3CC3)c2CC1`, the INHIBITION is -2.72%.
As to `CN(C)c1ccc(C2CCN(c3cnccn3)CC2)nc1`, the INHIBITION worked out at 1.93%.
The figure for `Fc1cc(Cl)cnc1N1CCCC(c2nccn2Cc2ccncc2)C1` (configuration not stated) is 31.4%.
As for `Cc1cc(C)c(CNC(=O)NCC2Cc3ccccc32)c(=O)[nH]1` (configuration not stated), the INHIBITION came out at 0.342%.
The figure for `CCn1cc2c(n1)C(COC)CN(c1ccc(C)nn1)C2` (configuration not stated) is 36.2%; for `CN1CCN(Cc2cnc3n2CCN(Cc2cccs2)C3)CC1` it is 30.7%; for `O=c1cc(CN2CCCC(CCc3c(F)cccc3F)C2)[nH]c(=O)[nH]1` (configuration not stated) it is 58.5%.
The figure for `CCCN1C(=O)[C@@H]2CC[C@H]1CN(S(=O)(=O)c1cccc(Cl)c1)C2` is -26.8%.
In the case of `Cc1ccc(S(=O)(=O)Nc2ccc(=O)n(C)c2)cc1` it was 46.5%.
